Holding throughout (assay): NCI-60 one-dose screen, 48 h (100 = growth as untreated, 0 = no growth, -100 = all killed)
Holding throughout (conditions): 10 µM unless noted

Experiment [1] has as its system SK-MEL-2 melanoma.
The subject of experiment [2] is EKVX NSCLC.
In experiment [3] the test system is SN12C renal.
The test system of experiment [4] is UO-31 renal.
Experiment [5] has as its system TK-10 renal.
In experiment [6] the test system is ACHN renal.
Experiment [7] deals with CAKI-1 renal.
Experiment [8] concerns A498 renal.
The test system of experiment [9] is CCRF-CEM leukemia.
In experiment [10] the test system is MOLT-4 leukemia.

The record followed here is PubChem BioAssay (NCI).

The panel holds about 83,000 compounds, 20% with a hit somewhere; the sample as a whole holds those more often.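 Activity criterion: percent growth below 10, measured after cells in 96-well plates were exposed to a single compound concentration for 48 hours.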 Values without a mark were called inactive. Activity calls are given as the source filed them.

As to `COC(=O)/C=C1/SC(=Nc2ccc(C(F)(F)F)cc2)N(CCc2c[nH]c3ccc(O)cc23)C1=O`, the growth in experiment [1] is -33.5% (active); in experiment [2] it was 41.1%; in experiment [3], -69% (active); in experiment [4], -18.5% (active); in experiment [5], 11.7%; in experiment [6], -46.1% (active). Moreover, the growth was 31.4% in experiment [7], -1.57% (active) in experiment [8], -9.32% (active) in experiment [9] and -36.2% (active) in experiment [10].
`N#CC1=C(N)Oc2c(ccc3ccccc23)C1c1ccccc1` (stereo not given): the growth in experiment [1] is 43.1%; in experiment [2], 41.9%; in [3] it was 32.5%; in [4], 39.3%; in [5], 46.8%; in experiment [6], 31.2%. Further, the growth is 18.1% in [7], 33.7% in experiment [8], 9.24% (active) in [9] and 14.6% in experiment [10].
As to `COc1ccc(/C=N/C2=C(C#N)C(c3ccccc3)c3ccc4ccccc4c3O2)cc1` (stereo not given), the growth is 49.4% in [1]; 42.9% in [2]; 38% in experiment [3]; 29.6% in [4]; 59.7% in experiment [5]; 35.4% in experiment [6]. Further, the growth in [7] was 28%; in experiment [8], 19.3%; in [9], 9.58% (active); in experiment [10], 19.2%.
Take `O=S(=O)(Nc1cc(F)cc(Cl)c1)c1ccc(-c2cnc(C3CC3)o2)cc1`: the growth in experiment [1] is 52.8%; in [2], 38%; in experiment [3], 45.8%; in [4], 39.3%; in experiment [5] it was 47.7%; in experiment [6], 34.4%. Also, the growth was 31.3% in [7], -6.52% (active) in [8], 23.6% in experiment [9] and 31.9% in experiment [10].
With `Cn1cc(-c2csc(-c3c[nH]c4ccccc34)n2)c2cnccc21`, the growth is 96.2% in [1]; 7.91% (active) in experiment [2]; 43.5% in experiment [3]; -64.4% (active) in experiment [4]; 55.4% in experiment [5]; -4.48% (active) in experiment [6]. Moreover, the growth in [7] is -1.8% (active); in [8], 77.1%; in experiment [9], -8.15% (active); in experiment [10] it was -5.2% (active).
As for `COC(=O)CC[C@H](C)[C@H]1CC[C@H]2[C@@H]3CC[C@@H]4CC5(CC[C@]4(C)[C@H]3CC(=O)[C@]12C)Nc1ccccc1NC5=NC(C)(C)C` (stereo not given in full), the growth was 90.9% in experiment [1]; 87.5% in experiment [2]; 87.9% in experiment [3]; 88.7% in experiment [4]; 97.4% in experiment [5]; 86.4% in [6]. Also, the growth in experiment [7] was 59.2%; in [8], 63.5%; in experiment [9], 54.7%; in experiment [10], 54.6%.
In the case of `CCCCCC(/C=N\NC(=S)N/N=C/C(=C/c1ccccc1)CCCCC)=C\c1ccccc1`, the growth in experiment [1] was 80.9%; in experiment [2] it was 76.6%; in experiment [3] it was 68.1%; in experiment [4], 45.4%; in experiment [5], 87.3%; in experiment [6], 69.3%. Besides, the growth in experiment [7] was 42.1%; in experiment [8], 70.1%; in experiment [9], 31.1%; in experiment [10] it was 42%.
As to `CCO/C=N/C1=C(C#N)C(c2ccc(Cl)cc2)c2sc3c(F)cccc3c2O1` (stereo not given), the growth was 14.2% in experiment [1]; 75.7% in experiment [2]; 79.7% in experiment [3]; 66% in [4]; 88.1% in experiment [5]; 92.3% in [6]. For the same compound, the growth in experiment [7] is 41.3%; in experiment [8], 56.5%; in experiment [9], 38.1%; in [10], 71.5%.
On to `COc1cc2cc(NCc3cccc(Cl)c3)nc(C)c2cc1OC`, for which the growth is 38.6% in experiment [1]; 60% in experiment [2]; 44.6% in experiment [3]; 36% in experiment [4]; 45.9% in experiment [5]; 43.5% in [6]. Moreover, the growth in experiment [7] was 52%; in experiment [8] it was 7.63% (active); in experiment [9], 27.5%; in [10] it was 30.4%.
Turning to `O=C1c2ccccc2-c2c1c1c(=O)[nH]c3ccccc3c1n2Cc1ccccc1`, the growth in experiment [1] was 75.2%; in [2] it was 51.9%; in experiment [3], 69.9%; in experiment [4] it was 78.3%; in experiment [5], 75.7%; in experiment [6], 46.6%. Further, the growth was 2.5% (active) in experiment [7], 0.459% (active) in [8], 87.4% in experiment [9] and 64.9% in experiment [10].
As to `Cc1cc(=O)oc2cc(OCc3nn4c(Nc5nc6ccccc6s5)c(-c5ccccc5)nc4s3)ccc12`, the growth in experiment [1] was 108%; in experiment [2], 88.4%; in experiment [3], 91.4%; in experiment [4], 83.6%; in experiment [5] it was 128%; in [6], 100%. In addition, the growth in experiment [7] was 79.5%; in experiment [8] it was 91.1%; in [9], 40.7%; in experiment [10] it was 97.5%.
Turning to `C=C(C)[C@@H]1CC[C@]2(C(=O)O)CC[C@]3(C)[C@H](CC[C@@H]4[C@@]5(C)CCC(NC(=O)c6cccc(OC(C)=O)c6OC(C)=O)C(C)(C)[C@@H]5CC[C@]43C)[C@@H]12` (stereo not given in full), the growth in experiment [1] is 14.9%; in [2], 2.51% (active); in [3] it was 12.5%; in experiment [4], -39% (active); in [5] it was 19.7%; in experiment [6], 3.98% (active). Besides, the growth is 3.74% (active) in experiment [7], -21.9% (active) in experiment [8], 10.4% in experiment [9] and 8.43% (active) in [10].
With `O=S(=O)(Nc1cc(Cl)ccc1Cl)c1ccc(-c2cnc(C3CC3)o2)cc1`, the growth in experiment [1] was 39%; in experiment [2] it was 58.7%; in experiment [3], 60.3%; in experiment [4], 49.6%; in experiment [5], 60%; in [6], 34.2%. Moreover, the growth was 33.5% in experiment [7], -7.01% (active) in [8], 20% in experiment [9] and 44.1% in experiment [10].
Regarding `Nc1n[nH]c2cccc(C#Cc3cccc(NC(=O)c4cc(F)cc(C(F)(F)F)c4)c3)c12`, the growth was 63.2% in [1]; 92.8% in experiment [2]; 53.1% in [3]; 36.8% in experiment [4]; 111% in [5]; 64.7% in experiment [6]. Further, the growth was 104% in experiment [7], 57.1% in experiment [8], 43% in [9] and 48.1% in experiment [10].
As for `O=C1Nc2ccc(C(=O)O)cc2/C1=N/c1nnc(Sc2ccccc2)s1`, the growth in experiment [1] was 112%; in experiment [2], 104%; in experiment [3] it was 96.9%; in [4], 84.3%; in experiment [5] it was 106%; in [6] it was 98.4%. Also, the growth was 85.9% in experiment [7], 86.8% in experiment [8], 99.7% in [9] and 105% in experiment [10].
On to `O=C(COc1ccc(-c2nc3cc(Cl)c(Cl)cc3[nH]2)cc1)N=Nc1c(O)[nH]c2ccc(Cl)cc12`, for which the growth is 90.2% in experiment [1]; 96.8% in [2]; 74.5% in experiment [3]; 94.4% in [4]; 91.4% in [5]; 71.8% in experiment [6]. Besides, the growth in experiment [7] is 76.3%; in [8], 91.3%; in experiment [9], 24.2%; in experiment [10] it was 47%.
Consider `COc1ccc2c(c1)c(-c1nc(-c3c[nH]c4ccncc34)cs1)cn2C`, for which the growth in experiment [1] is -45.2% (active); in experiment [2], -53.3% (active); in [3], -72% (active); in [4] it was -88% (active); in experiment [5] it was 43.4%; in experiment [6] it was -96.7% (active). For the same compound, the growth in experiment [7] is -86.3% (active); in experiment [8] it was 65.7%; in [9] it was -45.2% (active); in experiment [10] it was -42.8% (active).
With `COc1ccc(NC(=O)c2sc3nc(C)c(C(=O)/C=C/c4ccccc4)cc3c2N)cc1`, the growth in [1] is 88.7%; in [2], 87.1%; in experiment [3], 17.6%; in experiment [4], 17.7%; in [5] it was 80.5%; in experiment [6], 50.3%. Also, the growth in experiment [7] was 29%; in [8], 21%; in experiment [9], 3.56% (active); in experiment [10] it was 27.6%.
Turning to `Nc1n[nH]c2ccc([C@H]3[C@@H]4C5CCC(C5)[C@@H]4c4c(ccc5[nH]ncc45)N3S(=O)(=O)C3CC3)cc12` (stereo not given in full), the growth in [1] was 53.2%; in experiment [2], 29.8%; in experiment [3] it was 29.1%; in experiment [4], 43%; in experiment [5], 61.7%; in experiment [6], 18.5%. In addition, the growth in experiment [7] is 26.2%; in [8], -29.2% (active); in experiment [9], 16.2%; in experiment [10] it was 19%.
With `CC(C)c1ccc(C(=O)Nc2sc3c(c2C(N)=O)CCC(=O)C3)cc1`, the growth in experiment [1] is -21.5% (active); in experiment [2] it was 16.1%; in [3], 2.75% (active); in experiment [4], -97.1% (active); in [5] it was -10.6% (active); in [6], -96.8% (active). Further, the growth is -43.9% (active) in [7], 62.5% in [8], 2.5% (active) in experiment [9] and -8.16% (active) in experiment [10].
With `Oc1c(I)cc(I)cc1CNCc1ccccn1`, the growth in experiment [1] is 35.7%; in [2], 25.9%; in experiment [3], 38.4%; in experiment [4] it was 5.01% (active); in [5], 23.4%; in [6], 24.6%. For the same compound, the growth was 15.4% in [7], 62.4% in experiment [8], 23.6% in [9] and 16.2% in experiment [10].
As to `CCN1C(=S)N(c2ccccc2)C2NC(=S)N(/N=C/C=C/c3ccccc3OC)C21` (stereo not given), the growth in experiment [1] was 32.8%; in experiment [2], 48.2%; in experiment [3] it was 24.6%; in experiment [4], 44%; in experiment [5] it was 68.6%; in experiment [6], 33.3%. The growth in experiment [7] is 27.7%; in experiment [8], 1.17% (active); in [9], 9.27% (active); in [10], 9.49% (active).
For the compound `Fc1cc2c(cc1Cl)N(c1ncnc3ccc(-c4ccc5n[nH]nc5c4)cc13)CC2`, the growth in experiment [1] was 89%; in [2] it was 52.8%; in experiment [3] it was 64.9%; in experiment [4], 44.3%; in [5], 46%; in [6], 50.1%. The growth in experiment [7] is 49.3%; in [8] it was -2.78% (active); in experiment [9], 92.9%; in experiment [10] it was 90.5%.
Take `N#Cc1nc(-c2ccc(F)cc2)oc1S(=O)(=O)N1CCOCC1`: the growth in [1] is 83.6%; in [2] it was 96.2%; in [3] it was 82.1%; in [4] it was 82%; in experiment [5], -80.9% (active); in experiment [6], -99.9% (active). For the same compound, the growth was 78.5% in [7], 128% in experiment [8], 3.08% (active) in [9] and -5.27% (active) in [10].
Take `O=C(CSc1nc2sc3c(c2c(=O)n1-c1ccccc1)CCCCC3)N/N=C/c1cccc([N+](=O)[O-])c1`: the growth was 90.2% in experiment [1]; 70.3% in experiment [2]; 66.8% in experiment [3]; 75.7% in experiment [4]; 96.2% in experiment [5]; 80.6% in experiment [6]. The growth is 60% in experiment [7], 83.7% in [8], 76.6% in experiment [9] and 70.5% in experiment [10].
For the compound `Cn1ccc(=O)c(C(=O)Nc2nsc3ccc([N+](=O)[O-])cc23)c1`, the growth in experiment [1] was 55.7%; in experiment [2], 81.7%; in experiment [3], 75.3%; in experiment [4], 28.1%; in [5], 50%; in experiment [6], 32.6%. Also, the growth was 6.88% (active) in experiment [7], 31.9% in [8], 82.7% in experiment [9] and 83.4% in experiment [10].
